Assay results published in the supplement of paper PMC10849652.
Of roughly 8,800 targets only a part is listed; those with a hit were picked by preference. About 0.5% of all pairs of compound and target were hits. A number with no mark means an inactive call.

What was measured:
Experiment in all cases: log2 fold change, soluble protein after heating vs DMSO (PISA); higher = thermal stabilisation; K562 lysate, 10 uM; active = over 0.2 and 3.5 SD of the protein, either way, in both replicates (recomputed)
ibrutinib = compound: C=CC(=O)N1CCC[C@@H](n2nc(-c3ccc(Oc4ccccc4)cc3)c3c(N)ncnc32)C1 [ibrutinib]
Summary of the method: (§1)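 To prepare the extract, K562 pellets were dounce-homogenised in PBS pH 7.4 with 1 mM MgCl2, giving crude material at 1 mg/mL protein. This was treated with 10 μM compound for 30 min, then heated in aliquots for 3 min over 48°C-58°C before pooling and addition of NP-40 to 0.5% at 4°C. Centrifugation at 21,000xg for 90 min left soluble protein in the supernatant, which TMTpro 16plex LC-MS/MS quantified with equalised channel sums. Results are log-two fold changes in thermal stability compared with solvent controls, from duplicates.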

[1] = compound: CC(=O)c1cnc2ccc(-c3cc(Cl)c(O)c(Cl)c3)nc2c1N[C@H]1CC[C@H](CN(C)C)CC1
Summary of the method: as §1

ralimetinib = compound: CC(C)(C)Cn1c(N)nc2ccc(-c3[nH]c(C(C)(C)C)nc3-c3ccc(F)cc3)nc21 [ralimetinib]
Summary of the method: as §1

[2] = compound: CC(C)(O)CC(=O)NCCn1ccc2ncnc(Nc3ccc(Oc4cccc(C(F)(F)F)c4)c(Cl)c3)c21
Summary of the method: as §1

[3] = compound: CC(C)C1=C2N=C(C=C(N2N=C1)NCC3=CC=CC=C3)NCCCCCCN
Summary of the method: as §1

[4] = compound: CC1=C(C2=C(C=C1)C(=O)C3=CC=CC=C3N2CCCN)C
Summary of the method: as §1

[5] = compound: CC1=C(C=C(C=C1)NC(=O)C2=CC(=CC=C2)C(C)(C)C#N)NC3=CC4=C(C=C3)N=CN(C4=O)C
Summary of the method: as §1

[6] = compound: CC1=C(C=C(C=C1)NC(=O)C2=CC(=CC=C2)N(C)C)NC(=O)C3=CC=C(C=C3)O
Summary of the method: as §1

[7] = compound: CC1=CC=C(C=C1)SC2=C3C=C(SC3=CN=C2)C(=O)N
Summary of the method: as §1

[8] = compound: CC1=C(C(CC(=O)N1)C2=CC=C(C=C2)C(F)(F)F)C(=O)NC3=C(C=C4C(=C3)C=NN4)F
Summary of the method: as §1

## ABCC5 (UniProt O15440)
ibrutinib
  log2 fold change: -0.109
[1]
  log2 fold change: 0.012
ralimetinib
  log2 fold change: -0.216
[2]
  log2 fold change: -0.145
[3]
  log2 fold change: -0.015
[4]
  log2 fold change: -0.094
[5]
  log2 fold change: 0.019
[6]
  log2 fold change: 0.187
[7]
  log2 fold change: -0.019

## ARMCX5 (UniProt Q6P1M9)
ibrutinib
  log2 fold change: 0.04
[1]
  log2 fold change: -0.018
ralimetinib
  log2 fold change: 0.012
[2]
  log2 fold change: 0.013
[3]
  log2 fold change: -0.004
[8]
  log2 fold change: -0.047
[4]
  log2 fold change: 0.053
[6]
  log2 fold change: -0.049
[7]
  log2 fold change: -0.093

## ABHD13 (UniProt Q7L211)
ibrutinib
  log2 fold change: 0.041
[1]
  log2 fold change: -0.017
[8]
  log2 fold change: -0.028
[4]
  log2 fold change: 0.196
[5]
  log2 fold change: 0.03
[7]
  log2 fold change: 0.003

## ABCA3 (UniProt Q99758)
ibrutinib
  log2 fold change: -0.036
[1]
  log2 fold change: -0.002
ralimetinib
  log2 fold change: -0.041
[2]
  log2 fold change: -0.13
[3]
  log2 fold change: -0.023
[4]
  log2 fold change: -0.112
[5]
  log2 fold change: 0.062
[6]
  log2 fold change: -0.028
[7]
  log2 fold change: 0.128

## AP3D1 isoform 2 (UniProt O14617)
[1]
  log2 fold change: -0.085
[3]
  log2 fold change: 0.09
[8]
  log2 fold change: 0.127
[7]
  log2 fold change: 0.053

## ALDH3A1 (UniProt P30838)
Chain of UniProt P30838 (P30838 whole entry, looked up): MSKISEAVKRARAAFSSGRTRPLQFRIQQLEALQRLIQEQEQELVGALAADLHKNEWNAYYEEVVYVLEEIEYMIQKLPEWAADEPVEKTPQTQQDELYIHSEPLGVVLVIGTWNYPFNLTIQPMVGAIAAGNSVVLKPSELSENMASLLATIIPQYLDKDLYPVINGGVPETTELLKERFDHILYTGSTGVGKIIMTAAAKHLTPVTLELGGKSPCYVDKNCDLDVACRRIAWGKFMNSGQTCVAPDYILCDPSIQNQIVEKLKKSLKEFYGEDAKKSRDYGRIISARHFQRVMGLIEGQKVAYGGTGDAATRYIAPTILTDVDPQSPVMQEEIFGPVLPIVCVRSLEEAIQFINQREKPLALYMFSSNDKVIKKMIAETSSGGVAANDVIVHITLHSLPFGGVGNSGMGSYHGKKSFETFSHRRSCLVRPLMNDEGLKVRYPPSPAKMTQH
[1]
  log2 fold change: -0.197
ralimetinib
  log2 fold change: -0.274
[2]
  log2 fold change: -0.259
[3]
  log2 fold change: 0.04
[4]
  log2 fold change: 1.23 (active)
[5]
  log2 fold change: 0.432
[6]
  log2 fold change: -0.001
[7]
  log2 fold change: -0.119

## AMDHD2 (UniProt Q9Y303)
[5]
  log2 fold change: 0.014

## ARL13B (UniProt Q3SXY8)
ibrutinib
  log2 fold change: -0.001
[1]
  log2 fold change: -0.033
ralimetinib
  log2 fold change: 0.058
[2]
  log2 fold change: -0.032
[3]
  log2 fold change: 0.081
[4]
  log2 fold change: -0.002
[5]
  log2 fold change: 0.047
[6]
  log2 fold change: -0.068
[7]
  log2 fold change: 0.077

## ANKRD44 isoform 2 (UniProt Q8N8A2)
Chain of UniProt Q8N8A2 (Q8N8A2 whole entry, looked up): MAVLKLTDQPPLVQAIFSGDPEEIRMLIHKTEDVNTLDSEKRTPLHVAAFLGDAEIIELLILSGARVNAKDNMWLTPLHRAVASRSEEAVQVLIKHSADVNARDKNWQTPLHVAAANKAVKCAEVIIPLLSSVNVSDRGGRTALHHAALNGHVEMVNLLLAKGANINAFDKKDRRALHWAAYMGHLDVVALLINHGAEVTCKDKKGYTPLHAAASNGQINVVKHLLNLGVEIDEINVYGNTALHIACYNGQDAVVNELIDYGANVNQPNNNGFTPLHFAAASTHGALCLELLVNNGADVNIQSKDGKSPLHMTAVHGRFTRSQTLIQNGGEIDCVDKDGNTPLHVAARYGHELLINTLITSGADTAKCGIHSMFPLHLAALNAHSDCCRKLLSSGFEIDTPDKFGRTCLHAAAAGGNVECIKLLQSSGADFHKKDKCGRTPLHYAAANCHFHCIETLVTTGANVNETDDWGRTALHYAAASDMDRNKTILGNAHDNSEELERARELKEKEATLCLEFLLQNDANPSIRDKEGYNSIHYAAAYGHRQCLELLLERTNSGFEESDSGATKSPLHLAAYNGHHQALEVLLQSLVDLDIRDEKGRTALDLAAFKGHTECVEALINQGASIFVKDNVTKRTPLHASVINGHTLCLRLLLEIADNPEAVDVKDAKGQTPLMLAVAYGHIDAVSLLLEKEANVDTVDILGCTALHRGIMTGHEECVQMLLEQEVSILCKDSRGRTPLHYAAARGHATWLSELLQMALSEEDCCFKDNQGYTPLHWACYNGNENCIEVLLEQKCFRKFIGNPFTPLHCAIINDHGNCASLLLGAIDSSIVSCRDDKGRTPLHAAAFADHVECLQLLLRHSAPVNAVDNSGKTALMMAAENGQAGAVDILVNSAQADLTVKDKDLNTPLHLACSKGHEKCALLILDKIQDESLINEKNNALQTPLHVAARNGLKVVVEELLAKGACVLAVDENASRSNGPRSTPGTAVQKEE
ibrutinib
  log2 fold change: -0.131
[1]
  log2 fold change: 0.067
[3]
  log2 fold change: -0.026
[8]
  log2 fold change: 0.075
[7]
  log2 fold change: -0.029

## ALKBH1 (UniProt Q13686)
Chain of UniProt Q13686 (Q13686 whole entry, looked up): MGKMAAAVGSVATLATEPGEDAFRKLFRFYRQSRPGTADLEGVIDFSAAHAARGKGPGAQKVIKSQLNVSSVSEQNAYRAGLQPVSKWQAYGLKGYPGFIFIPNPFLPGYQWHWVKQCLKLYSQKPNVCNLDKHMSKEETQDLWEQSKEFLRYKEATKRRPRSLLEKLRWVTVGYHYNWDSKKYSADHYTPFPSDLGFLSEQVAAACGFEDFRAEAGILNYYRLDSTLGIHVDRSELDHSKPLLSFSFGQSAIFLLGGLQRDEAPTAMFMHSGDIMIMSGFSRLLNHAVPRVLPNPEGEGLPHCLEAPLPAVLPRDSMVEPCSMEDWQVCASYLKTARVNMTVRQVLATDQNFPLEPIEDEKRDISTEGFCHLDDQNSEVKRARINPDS
ralimetinib
  log2 fold change: 0.095
[2]
  log2 fold change: -0.1
[3]
  log2 fold change: 0.008
[8]
  log2 fold change: -0.003
[4]
  log2 fold change: -0.102
[6]
  log2 fold change: 0.093

## ARAP1 (UniProt Q96P48)
ibrutinib
  log2 fold change: -0.01
[1]
  log2 fold change: 0.002
ralimetinib
  log2 fold change: 0.016
[2]
  log2 fold change: 0.028
[3]
  log2 fold change: 0.003
[8]
  log2 fold change: 0.02
[4]
  log2 fold change: -0.01
[5]
  log2 fold change: 0.005
[6]
  log2 fold change: 0.057
[7]
  log2 fold change: 0.006

## ACVR1 (UniProt Q04771)
ibrutinib
  log2 fold change: -0.047
[8]
  log2 fold change: -0.152
[4]
  log2 fold change: -0.02

## ASPH (UniProt Q12797)
ibrutinib
  log2 fold change: 0.015
[1]
  log2 fold change: -0.004
ralimetinib
  log2 fold change: -0.006
[2]
  log2 fold change: -0.001
[3]
  log2 fold change: -0.028
[8]
  log2 fold change: 0.052
[4]
  log2 fold change: 0.076
[5]
  log2 fold change: -0.025
[6]
  log2 fold change: 0.025
[7]
  log2 fold change: 0

## AGPAT2 (UniProt O15120)
ralimetinib
  log2 fold change: 0.1
[2]
  log2 fold change: -0.071
[3]
  log2 fold change: 0.046
[8]
  log2 fold change: 0.03
[5]
  log2 fold change: -0.064
[6]
  log2 fold change: 0.013

## ARHGEF2 (UniProt V9GYF0)
[1]
  log2 fold change: 0.02
ralimetinib
  log2 fold change: -0.041
[2]
  log2 fold change: -0.126
[8]
  log2 fold change: -0.055
[4]
  log2 fold change: -0.011
[6]
  log2 fold change: 0.008
[7]
  log2 fold change: -0.07

## ALKBH7 (UniProt Q9BT30)
Chain of UniProt Q9BT30 (Q9BT30 whole entry, looked up): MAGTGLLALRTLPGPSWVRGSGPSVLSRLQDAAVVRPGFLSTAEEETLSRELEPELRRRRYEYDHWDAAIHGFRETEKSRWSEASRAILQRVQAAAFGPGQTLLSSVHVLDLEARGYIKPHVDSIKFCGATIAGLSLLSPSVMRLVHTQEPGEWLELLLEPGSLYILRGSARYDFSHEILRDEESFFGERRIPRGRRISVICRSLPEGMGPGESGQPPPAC
ralimetinib
  log2 fold change: 0.116
[2]
  log2 fold change: 0.09
[3]
  log2 fold change: -0.085
[8]
  log2 fold change: 0.256
[4]
  log2 fold change: -0.012
[5]
  log2 fold change: 0.077
[6]
  log2 fold change: 0.019

## AIMP2 isoform 2 (UniProt Q13155)
ibrutinib
  log2 fold change: -0.28
[1]
  log2 fold change: 0.064
ralimetinib
  log2 fold change: 0.061
[2]
  log2 fold change: -0.036
[5]
  log2 fold change: 0.089
[6]
  log2 fold change: 0.023
[7]
  log2 fold change: 0

## AGGF1 (UniProt Q8N302)
ibrutinib
  log2 fold change: 0.034
[1]
  log2 fold change: 0.077
ralimetinib
  log2 fold change: -0.014
[2]
  log2 fold change: -0.023
[3]
  log2 fold change: -0.017
[8]
  log2 fold change: -0.011
[5]
  log2 fold change: 0.034
[6]
  log2 fold change: -0.04
[7]
  log2 fold change: -0.341

## ANKRD30B (UniProt Q9BXX2)
Chain of UniProt Q9BXX2 (Q9BXX2 whole entry, looked up): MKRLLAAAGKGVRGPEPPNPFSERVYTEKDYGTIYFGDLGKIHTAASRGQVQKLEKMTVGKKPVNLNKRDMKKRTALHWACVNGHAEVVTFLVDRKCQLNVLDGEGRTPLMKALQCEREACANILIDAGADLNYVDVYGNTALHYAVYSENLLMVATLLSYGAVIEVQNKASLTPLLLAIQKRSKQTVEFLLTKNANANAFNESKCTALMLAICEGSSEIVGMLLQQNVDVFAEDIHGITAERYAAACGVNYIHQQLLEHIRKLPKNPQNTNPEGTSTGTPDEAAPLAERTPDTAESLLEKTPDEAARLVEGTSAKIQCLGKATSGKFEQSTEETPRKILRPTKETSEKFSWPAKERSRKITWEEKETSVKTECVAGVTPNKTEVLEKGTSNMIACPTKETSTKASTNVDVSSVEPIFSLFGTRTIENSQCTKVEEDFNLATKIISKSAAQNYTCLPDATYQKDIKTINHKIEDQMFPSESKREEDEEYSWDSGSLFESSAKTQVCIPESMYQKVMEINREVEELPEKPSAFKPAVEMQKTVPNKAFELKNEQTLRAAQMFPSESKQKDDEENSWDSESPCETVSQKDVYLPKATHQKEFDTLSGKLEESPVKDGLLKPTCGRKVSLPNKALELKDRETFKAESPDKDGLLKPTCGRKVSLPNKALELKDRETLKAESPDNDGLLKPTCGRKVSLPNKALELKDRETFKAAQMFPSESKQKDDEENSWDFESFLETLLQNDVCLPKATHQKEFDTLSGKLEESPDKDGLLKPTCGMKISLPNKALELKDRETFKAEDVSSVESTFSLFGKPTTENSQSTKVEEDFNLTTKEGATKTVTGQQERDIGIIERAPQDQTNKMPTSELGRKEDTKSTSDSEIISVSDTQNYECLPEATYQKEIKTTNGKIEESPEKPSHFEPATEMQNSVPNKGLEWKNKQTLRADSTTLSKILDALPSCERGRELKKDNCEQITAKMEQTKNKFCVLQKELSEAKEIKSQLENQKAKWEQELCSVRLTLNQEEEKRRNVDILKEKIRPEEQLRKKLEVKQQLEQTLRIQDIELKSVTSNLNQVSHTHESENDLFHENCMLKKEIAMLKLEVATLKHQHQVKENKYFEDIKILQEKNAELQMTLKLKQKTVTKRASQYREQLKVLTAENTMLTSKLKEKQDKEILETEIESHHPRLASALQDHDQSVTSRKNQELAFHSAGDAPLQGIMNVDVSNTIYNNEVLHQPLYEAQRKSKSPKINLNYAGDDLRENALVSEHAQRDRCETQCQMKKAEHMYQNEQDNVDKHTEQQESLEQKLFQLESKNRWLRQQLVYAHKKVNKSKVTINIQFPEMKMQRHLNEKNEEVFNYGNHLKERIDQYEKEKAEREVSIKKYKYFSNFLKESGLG
ibrutinib
  log2 fold change: -0.063
[1]
  log2 fold change: -0.086
ralimetinib
  log2 fold change: -0.007
[2]
  log2 fold change: -0.16
[3]
  log2 fold change: 0.038
[8]
  log2 fold change: -0.098
[4]
  log2 fold change: -0.064
[6]
  log2 fold change: 0.024
[7]
  log2 fold change: -0.167

## ACTG1 (UniProt K7EM38)
[1]
  log2 fold change: -0.044
[7]
  log2 fold change: 0.152

## AHCYL1 (UniProt O43865)
Chain of UniProt O43865 (O43865 whole entry, looked up): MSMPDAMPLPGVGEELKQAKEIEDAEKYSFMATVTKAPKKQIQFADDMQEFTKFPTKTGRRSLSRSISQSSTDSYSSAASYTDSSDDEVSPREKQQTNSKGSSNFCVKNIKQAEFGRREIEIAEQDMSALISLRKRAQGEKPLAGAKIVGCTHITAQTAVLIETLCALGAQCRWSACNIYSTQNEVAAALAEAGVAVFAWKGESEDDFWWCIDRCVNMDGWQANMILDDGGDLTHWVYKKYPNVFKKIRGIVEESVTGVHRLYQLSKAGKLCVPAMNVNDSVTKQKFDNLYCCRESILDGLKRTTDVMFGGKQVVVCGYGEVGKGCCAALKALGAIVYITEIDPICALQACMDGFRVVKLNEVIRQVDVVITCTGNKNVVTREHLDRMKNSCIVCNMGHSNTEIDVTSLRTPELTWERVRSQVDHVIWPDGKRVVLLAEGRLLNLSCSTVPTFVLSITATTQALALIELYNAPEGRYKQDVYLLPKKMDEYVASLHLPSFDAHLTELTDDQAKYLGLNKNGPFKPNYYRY
ibrutinib
  log2 fold change: 0.014
[1]
  log2 fold change: -0.02
ralimetinib
  log2 fold change: -0.004
[2]
  log2 fold change: 0.022
[3]
  log2 fold change: 0.003
[8]
  log2 fold change: 0.016
[4]
  log2 fold change: -0.065
[5]
  log2 fold change: -0.028
[6]
  log2 fold change: 0.009
[7]
  log2 fold change: 0.021

## ALDH18A1 isoform 2 (UniProt P54886)
Chain of UniProt P54886 (P54886 whole entry, looked up): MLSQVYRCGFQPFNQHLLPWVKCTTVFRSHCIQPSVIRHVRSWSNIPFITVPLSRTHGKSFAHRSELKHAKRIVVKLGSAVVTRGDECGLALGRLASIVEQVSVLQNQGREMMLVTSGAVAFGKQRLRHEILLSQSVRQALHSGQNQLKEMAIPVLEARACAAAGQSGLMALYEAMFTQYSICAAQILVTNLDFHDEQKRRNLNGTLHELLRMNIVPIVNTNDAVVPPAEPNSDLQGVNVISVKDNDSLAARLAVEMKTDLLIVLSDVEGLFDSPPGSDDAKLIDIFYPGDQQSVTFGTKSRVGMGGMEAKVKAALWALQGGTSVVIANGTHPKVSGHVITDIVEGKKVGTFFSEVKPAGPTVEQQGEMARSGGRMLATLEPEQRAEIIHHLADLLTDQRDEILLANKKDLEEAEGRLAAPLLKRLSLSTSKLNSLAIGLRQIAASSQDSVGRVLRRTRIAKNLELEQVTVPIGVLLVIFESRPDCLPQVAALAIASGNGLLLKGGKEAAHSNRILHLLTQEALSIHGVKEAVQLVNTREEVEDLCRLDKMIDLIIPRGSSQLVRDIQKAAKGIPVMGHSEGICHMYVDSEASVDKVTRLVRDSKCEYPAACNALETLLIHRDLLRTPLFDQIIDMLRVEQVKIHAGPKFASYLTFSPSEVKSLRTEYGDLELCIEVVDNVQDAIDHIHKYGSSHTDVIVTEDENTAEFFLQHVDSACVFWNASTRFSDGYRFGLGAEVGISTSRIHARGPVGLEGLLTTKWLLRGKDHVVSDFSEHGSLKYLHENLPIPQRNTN
ralimetinib
  log2 fold change: -0.308
[2]
  log2 fold change: -0.245
[4]
  log2 fold change: -0.378
[5]
  log2 fold change: 0.03
[6]
  log2 fold change: 0.19

## ACYP2 (UniProt P14621)
Chain of UniProt P14621 (P14621 whole entry, looked up): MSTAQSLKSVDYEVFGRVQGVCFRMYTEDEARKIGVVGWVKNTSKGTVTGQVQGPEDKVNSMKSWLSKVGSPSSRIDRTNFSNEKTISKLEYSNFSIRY
ibrutinib
  log2 fold change: 0.086
[1]
  log2 fold change: 0.004
ralimetinib
  log2 fold change: 0.026
[2]
  log2 fold change: -0.018
[3]
  log2 fold change: 0.044
[8]
  log2 fold change: 0.047
[5]
  log2 fold change: -0.036
[6]
  log2 fold change: 0.025
[7]
  log2 fold change: 0.04
